Unmarked numbers belong to inactive results.

The assay in a line: S. cerevisiae RM11-1a growth modifiers, primary screen, strain RM11-1a, OD600, basal, 24 h (AID 1177).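 Further: cultures grown under basal conditions with no added stressor; test concentration not given here.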 The conditions noted are these: OD600, 24 h, higher = more signal, called active from +8 up or from −8 down.
On to `C=C(/C(=C/C[C@H](OC(C)=O)c1ccc(CO)o1)c1cc(C(=O)OC)ccc1OC)C(C)C`, for which the z-score was 0.447.

On to `COC(=O)[C@@]1(Cc2ccccc2)N=C(c2ccc(OCCCO)cc2)O[C@H]1c1ccccc1`, for which the z-score is 1.47.

Take `CC(C)C[C@@H]1NC(=O)[C@@H]2C[C@H](C(=O)NCc3ccc(F)cc3)[C@H](c3cccc(OCCO)c3)N2C1=O`: the z-score was -0.694.

For `O=C1c2ccccc2[C@](Cc2ccccc2I)(C(=O)NCCN2CCOCC2)[C@H](c2ccc(CO)cc2)N1C1CCCCC1`, the z-score was 0.358.

Take `O=C1c2ccccc2[C@](Cc2ccccc2I)(C(=O)NCCN2CCOCC2)[C@H](c2ccc(CO)cc2)N1Cc1ccccc1Cl`: the z-score was -0.0576.

Take `CC(C)C(=C=CC[C@@H](O)c1ccc(OCCO)cc1)C[C@@H](O)COCc1ccccc1`: the z-score is -2.

Turning to `COC(=O)[C@]1(CCC(=O)OC(C)(C)C)N=C(c2ccc(OCCCO)cc2)O[C@@H]1c1ccccc1CN=[N+]=[N-]`, the z-score was 1.84.

With `NC(=O)NCC#Cc1ccc2c(c1)[C@]1(C(=O)N2)[C@H](c2ccccc2OCCO)N2[C@H](c3ccccc3)[C@H](c3ccccc3)OC(=O)[C@H]2[C@@H]1C(=O)Nc1nc2ccccc2s1`, the z-score was 2.16.

`C=CCC(OC(C)=O)[C@@H]1[C@@H](N(Cc2ccc(-c3ccccc3)cc2)C(=O)Cc2ccc(OC)cc2)c2cc(OCCCO)ccc2N1C(=O)Cc1ccc2ccccc2c1` (stereo not given in full): the z-score is -0.726.

For `C=C(CCCC)C(=O)CC[C@@H](OC(=O)c1ccccc1-c1ccccc1C(=O)O)c1ccc(OCCO)cc1`, the z-score was -0.585.

In the case of `CCCC[C@@H]1C[C@H]1[C@@H](NC(=O)c1ccco1)c1ccccc1C(F)(F)F`, the z-score is -0.064.

Turning to `CCOC(=O)C[C@H]1[C@H](OC(=O)c2cc3ccccc3oc2=O)[C@@H](NC(=O)c2ccccc2)c2cc(OCCCO)ccc2N1C(=O)c1ccc2ccccc2n1`, the z-score is -0.5.

Turning to `CCN(CC)c1ccc(N2CC=CC34O[C@@H]5C=CCCOC(=O)C5[C@H]3C(=O)N(CCCCCCO)[C@@H]4C2=O)cc1` (stereo not given in full), the z-score is -1.31.

In the case of `COC(=O)[C@@]1(Cc2ccccc2)[C@H]2c3cc(C(=O)N(C)C)n(Cc4ccsc4Br)c3C[C@H]2CN1C(=O)c1ccccc1`, the z-score is 1.24.

For the molecule `COCCOC(=O)N1C(=O)[C@@]2(c3ccccc31)[C@H](c1ccccc1OCCO)N1[C@H](c3ccccc3)[C@H](c3ccccc3)OC(=O)[C@H]1[C@@H]2C(=O)N1CCN(c2ncccn2)CC1`, the z-score was 3.08.

Consider `O[C@@H](Cc1ccccc1)[C@H]1C2C=CCCC=C2CN1Cc1cccc(Cl)c1` (stereo not given in full), for which the z-score is -0.068.

Turning to `COc1cc2c(cc1OC)CN(C(=O)[C@@H]1[C@H]3C(=O)O[C@H](c4ccccc4)[C@H](c4ccccc4)N3[C@H](c3ccccc3OCCO)[C@@]13C(=O)Nc1ccc(C#CCCO)cc13)CC2`, the z-score was 1.98.

For the molecule `Cc1ccc(S[C@]2(C(=O)O)CC(=O)N(C(C)C)[C@@H]2c2ccc(CO)cc2I)cc1`, the z-score is -2.76.

For the molecule `O=C1O[C@H](c2ccccc2)[C@H](c2ccccc2)N2[C@H]1[C@@H](C(=O)N1CCCCCCC1)[C@]1(C(=O)Nc3ccc(C#CCCO)cc31)[C@H]2c1ccccc1OCCO`, the z-score was 2.99.

Consider `C=CCNC(=O)[C@@H]1[C@H]2C(=O)O[C@H](c3ccccc3)[C@H](c3ccccc3)N2[C@H](c2ccc(O)cc2)[C@@]12C(=O)N(C(=O)OCCOC)c1ccc(C#CCNC(N)=O)cc12`, for which the z-score was -0.586.

For `O=C(c1ccccc1)N1C(=O)[C@@]2(Cc3ccccc31)N=C(c1ccc(OCCCO)cc1)O[C@H]2c1ccccc1`, the z-score is 0.655.

As to `C=C(/C(=C/C[C@H](OC(C)=O)c1ccccc1OCCO)c1cnc2ccccc2c1)C(C)C`, the z-score is 1.

As for `CC(C)C(CO)N1C(=O)[C@@H]2C3C(=O)OCCC/C=C\[C@H]3OC23C=CCN(CCN2CCOCC2)C(=O)[C@@H]13` (stereo not given in full), the z-score was -0.0505.

Regarding `CCCC[C@H]1OB(O)C[C@H]2C1=C(COC)C[C@H]1C(=O)N(C)C(=O)[C@H]12`, the z-score is -1.11.

On to `COC(=O)[C@@]1(Cc2ccc(F)cc2)[C@H]2c3cc(C(=O)N(C)C)n(Cc4ccc(Cl)c(C(F)(F)F)c4)c3C[C@H]2CN1C(=O)c1ccccc1`, for which the z-score is -0.285.

For the molecule `COc1ccc(CCNC(=O)[C@@]2(Sc3ccc(C)cc3)CC(=O)N(C3Cc4ccccc4C3)[C@@H]2c2ccc(CO)cc2I)cc1`, the z-score was 1.

`CCCC[C@H]1OB(O)C[C@H]2C1=C(COC)Cn1c(=O)n(-c3ccccc3)c(=O)n12`: the z-score is 0.523.

For the molecule `CN(C)CCCCCCNC(=O)[C@@H]1C[C@@H]2C(=O)N[C@@H](Cc3ccccc3)C(=O)N2[C@@H]1c1ccc(O)cc1`, the z-score is 0.179.

Take `C=C(COC)/C(=C/C[C@H](OC(C)=O)c1ccc(CO)o1)c1cc(C(=O)OC)ccc1OC`: the z-score is -0.253.

For `COC(=O)[C@@]1(Cc2ccc(OC)cc2)[C@@H]2C(=CC(=O)[C@H]2CC(=O)C(=O)N2CCCC2)CN1C(=O)c1ccccc1`, the z-score was 0.423.

For `Cc1ccc(N2C(=O)c3ccccc3[C@@H](C(=O)NC3CC3)[C@@H]2c2ccc(CO)cc2)nc1`, the z-score is -0.155.

For `COCCOC(=O)N1C(=O)[C@@]2(c3cc(C#CCC(C(=O)OC)C(=O)OC)ccc31)[C@H](C(=O)Nc1nc3ccccc3s1)[C@H]1C(=O)O[C@H](c3ccccc3)[C@H](c3ccccc3)N1[C@@H]2c1ccccc1OCCO`, the z-score is 2.8.

As to `COCCOC(=O)N1C(=O)[C@@]2(c3cc(C#CCC(C(=O)OC)C(=O)OC)ccc31)[C@H](c1ccccc1OCCO)N1[C@H](c3ccccc3)[C@H](c3ccccc3)OC(=O)[C@H]1[C@@H]2C(=O)NC[C@H](O)c1ccccc1`, the z-score is 2.84.

Take `CCCC[C@@H]1C[C@H]1[C@@H](NC(=O)c1ccccc1)c1ccc(C(=O)OC)cc1`: the z-score was -0.75.

In the case of `O=C1[C@@]23C=C(Br)[C@H](C[C@@H]2CCOC3)[C@@]12CO2`, the z-score was -0.0503.
